Rows were chosen to be rich in hits. Some 2.3% of all compounds tested hit in one or more screens of this group.
M1 ag parental – counter-screen for M1 agonists: effect in parental CHO-K1 cells | Fluo-8 calcium fluorescence; scaled to maximal ATP response, vehicle zero | activation, % at 3 µM | hit rate 0.48% among 360,000; in the data active means activation above about 15%;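 further: untransfected CHO-K1 host cells lacking M1 receptor as counterscreen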
M1 antag – blocks human M1 muscarinic receptor; P11229; CHO-K1 hM1, Fluo-8 calcium fluorescence, ACh EC80 antagonist; inhibition, % at 3 µM; hit rate 1.3% among 360,000; AID 588852;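 active means percent inhibition above its own plate's cutoff, namely the mean of that plate's compound wells plus 3 SD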;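 further: peak over basal fluorescence ratio during 140 s after agonist addition; 0% = ACh EC80 plus DMSO and 100% = DMSO alone without agonist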
Target sequence (P11229 whole entry, looked up): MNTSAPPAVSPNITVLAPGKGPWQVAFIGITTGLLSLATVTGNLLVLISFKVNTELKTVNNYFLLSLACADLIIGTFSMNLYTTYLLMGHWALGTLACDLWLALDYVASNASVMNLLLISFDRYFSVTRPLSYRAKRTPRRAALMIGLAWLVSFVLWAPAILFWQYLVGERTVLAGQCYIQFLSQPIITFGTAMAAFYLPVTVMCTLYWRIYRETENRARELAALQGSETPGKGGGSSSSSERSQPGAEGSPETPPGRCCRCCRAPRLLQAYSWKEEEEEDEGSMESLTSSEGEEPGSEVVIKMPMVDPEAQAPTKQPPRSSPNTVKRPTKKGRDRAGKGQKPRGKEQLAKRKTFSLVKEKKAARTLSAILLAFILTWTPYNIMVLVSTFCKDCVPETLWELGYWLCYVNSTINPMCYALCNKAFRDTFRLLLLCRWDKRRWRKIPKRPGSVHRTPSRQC
CHO-K1 Ca PAM – M1 PAM counterscreen hit in parental CHO-K1 cells; activation, % at 3 µM; ATP EC20, Fluo-8 calcium fluorescence; 0% at ATP EC20, 100% at ATP max; hit rate 0.02% among 360,000;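 active means activation above the run cutoff, the mean activation of all test compounds plus 3 SD, cut at about 40% in these data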;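 further: peak over basal fluorescence ratio in a 140 s read after ATP addition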
CHO-K1 Ca antag – counter-screen for M1 antagonists: effect in parental CHO-K1 cells. inhibition, % at 3 µM. AID 602250. hit rate 0.6% among 360,000. ATP-induced calcium, Fluo-8 fluorescence;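 active means inhibition above a per-plate cutoff, the plate's mean sample inhibition plus 3 SD, cut at about 24% in these data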;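 further: 0% = DMSO plus EC80 ATP and 100% = DMSO alone without ATP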
M1 ag – agonists of human M1 muscarinic receptor; activation, % at 3 µM; P11229; AID 588814; CHO-K1 hM1, Fluo-8 calcium fluorescence, agonist mode; 0% DMSO, 100% acetylcholine EC100; hit rate 0.33% among 360,000;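 active means activation above the run's mean compound activation plus 3 SD, cut at about 16% in these data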;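 further: peak over basal fluorescence ratio within a 140 s kinetic read after compound addition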
CHRM1 PAM – potentiates human M1 receptor response to acetylcholine. CHO-K1 hM1, Fluo-8 calcium fluorescence, ACh EC20; 0% = ACh EC20, 100% = maximal ACh. activation, % at 3 µM. hit rate 0.088% among 360,000. AID 588819; in the data active means activation above about 19%, passing the limit was not always enough
* = called active by the depositor; . = not tested or not shown.

SMILES | M1 ag parental | M1 antag | CHO-K1 Ca PAM | CHO-K1 Ca antag | M1 ag | CHRM1 PAM
COc1ccccc1COCC(O)CNCCc1ccc(C(F)(F)F)cc1 (centres undefined) | 16* | 0 | 11 | -12 | -5 | -7
O=C(Nc1ccc(F)cc1F)N1CCN(CCc2ccccc2)CC1 | 30* | -6 | 17 | -10 | 3 | 11
COc1ccc(NC2=Nc3cccc4cccc2c34)cc1 | 4 | 7 | 7 | -6 | 19* | -12
O=C(CCc1ccccc1)NC(NC(=S)Nc1ccc(Cl)cc1)C(Cl)(Cl)Cl (centres undefined) | 6 | 23* | 11 | 14 | 5 | -10
CCOc1ccccc1NC(=O)COC(=O)c1nc2nccc(C)n2n1 | 0 | -4 | 0 | -3 | -2 | 3
CCN=c1sc(C(=O)NCCc2ccccc2)cc(=O)n1CC | 6 | 30* | 7 | 15 | 4 | -4
CN(C)CC/C=C1\c2ccccc2Sc2ccc(Cl)cc21 | 1 | 100* | -5 | 11 | -7 | -27
COC(=O)c1c(C)[nH]c(C(=O)C(C)OC(=O)c2ccco2)c1C (centres undefined) | 2 | 4 | 11 | -15 | -1 | 3
COc1ccccc1/C=C/CN1CCC(Oc2ccc(C(=O)N3CCCC3)cc2)CC1 | 0 | 73* | -30 | 26* | -6 | -23
Cc1nc2sc3c(c2c(=N)n1N)CC(C)(C)OC3 | 3 | 9 | 15 | -10 | -6 | -1
COc1ccc(S(=O)(=O)N(C)C[C@H]2Oc3ncc(Br)cc3C(=O)N([C@@H](C)CO)C[C@@H]2C)cc1 | 1 | -8 | 16 | -4 | -9 | 3
Cc1cccc(CNC(=O)c2sc(=O)n(Cc3ccc(S(C)(=O)=O)cc3)c2C)c1 | 1 | 1 | -10 | 23 | -3 | 0
O=C(NNC(=O)c1ccc([N+](=O)[O-])cc1)c1ccncc1 | 0 | -5 | 21 | -10 | -2 | 6
CN(Cc1ccccc1Br)C(=O)CSc1nnnn1C1CC1 | 0 | -8 | 12 | -10 | -3 | 7
O=C(CNc1ccc(Br)cc1)NC(=O)NC1CCCCC1 | 1 | 4 | 23 | -9 | -7 | -4
O=C(NCc1ccccc1Cl)[C@H]1CCCN1C(=O)[C@H]1CCCN1C(=O)c1cccc2ccccc12 | 16* | . | 3 | 0 | . | .
O=C(O)c1ccc2c(c1)S(=O)(=O)c1cc(N3CCN(c4ncccn4)CC3)ccc1C2=O | 1 | -6 | 22 | -16 | -2 | 5
O=C(NNC(=S)NC(=O)c1cccc([N+](=O)[O-])c1)c1ccc(O)cc1 | 0 | -9 | 1 | -12 | -3 | 8
CSc1ccc(C(=O)N2CCC(CCC(=O)NCc3ccc(F)cc3)CC2)cc1 | 3 | -14 | 9 | -11 | -4 | 4
COc1ccc(N2C(=O)CC(N3CCN(S(=O)(=O)c4c(C)cc(C)cc4C)CC3)C2=O)cc1 (centres undefined) | 2 | -3 | 17 | -14 | -3 | 4
COc1cc(OC)c(-c2nc3ccccc3s2)cc1OC | 0 | -3 | 1 | -9 | -4 | 6
c1ccc(Nc2cccc3ccccc23)cc1 | 0 | 0 | 25 | -9 | -4 | -1
CN1CCS/C1=C/C=C1\SC(=S)N(CC(=O)O)C1=O | 26* | 7 | 13 | 1 | 16* | -5
CN(C(=O)CN1C(=O)c2ccccc2S1(=O)=O)C1CCCCC1 | 0 | 3 | -2 | -7 | -3 | -6
CC(Sc1nnc2n1CCCCC2)C(=O)Nc1cccc(S(=O)(=O)N2CCOCC2)c1 (centres undefined) | 0 | -11 | -14 | 9 | -8 | 12
SMILES | M1 ag parental | M1 antag | CHO-K1 Ca PAM | CHO-K1 Ca antag | M1 ag | CHRM1 PAM
Cc1ccccc1OC(C)C(=O)Nc1ccc(S(=O)(=O)N2CCCC2)cc1 (centres undefined) | 2 | 89* | 7 | -9 | -4 | -23
CC(C)(C)NS(=O)(=O)c1ccc2nc(NC(=O)c3ccc(N4C(=O)CCC4=O)cc3)sc2c1 | 15* | -4 | 7 | 3 | 2 | 6
O=C(CSc1nn(-c2ccccc2)c(=S)s1)Nn1cnnc1 | 0 | -10 | 6 | -4 | -1 | 3
Cc1ccccc1OCC(=O)Nc1ccc2c(c1)C(=O)N(CCC(=O)O)C2=O | 0 | -17 | -14 | -5 | 8 | 26*
Cc1cc(OCC(=O)Nc2ccc(N3CCCC3)cc2)cc(C)c1Cl | 0 | 58* | 5 | -8 | -5 | -22
O=C(NC(c1ccc(-c2ccccc2)cc1)c1cnccn1)C1CCN(Cc2ccc(Oc3ccccc3)cc2)CC1 (centres undefined) | 3 | 15 | 9 | 7 | -4 | -8
CN(CC(=O)Nc1ccc(F)c(F)c1F)C(=O)C1(c2ccccc2)CC1 | 2 | -8 | 7 | 24* | -2 | 3
Cc1cc(C)n(-c2nc3c(c(=O)[nH]c(=O)n3C)n2CCc2ccccc2)n1 | 0 | -3 | 4 | 5 | 0 | 3
COc1ccc(CN2CCN(C(=O)CCC(=O)Nc3nnc(C(F)(F)F)s3)CC2)cc1F | 7 | 9 | 9 | -28 | -3 | -9
CC(C)(C)C1CCC(CN2C(Nc3ccccc3)=NC[C@@H]2Cc2ccccc2)CC1 (some centres undefined) | 17* | 65* | 20 | 5 | -2 | -28
CCn1c(=O)c2ccccc2n(Cc2cccc(C)c2)c1=O | 0 | -2 | -25 | 27* | -1 | 12
O=C(NCCc1ccccc1)C(=O)NCC1OCCN1S(=O)(=O)c1ccc2c(c1)OCCO2 (centres undefined) | 19* | 5 | 3 | 0 | -1 | 0
COC(=O)C1CCN(c2cc(=O)n(Cc3ccc(F)cc3)c(=O)[nH]2)CC1 | 0 | -11 | 14 | -4 | -1 | 8
Cc1nc2sc(C(c3ccccc3)N3CCN(CCO)CC3)c(O)n2n1 (centres undefined) | 0 | 16 | -5 | 31* | -4 | -8
C[C@H](NC(=O)c1nc[nH]c1C(=O)NCc1ccc(CNC(=O)OC(C)(C)C)cc1)C(=O)OCc1ccccc1 | 12 | 45* | -5 | 9 | -1 | -21
O=C(NCCCN1CCOCC1)c1ccccc1N1C(=O)[C@@H]2Cc3c([nH]c4ccccc34)C(c3cccc(Cl)c3)N2C1=O (some centres undefined) | 7 | 14 | 3 | 7 | -6 | -7
NC1=NC(=O)C2(COC(c3cccnc3)OC2)S1 (centres undefined) | 1 | -8 | 13 | 1 | -1 | 13
Cc1noc(C)c1COC(=O)c1csc2c1CCC(C)C2 (centres undefined) | -1 | 2 | -1 | -5 | -7 | -3
COc1ccc(NC(=O)CN(C)C(=O)c2cc(-c3ccc(Cl)cc3)nc3ccccc23)cc1 | 8 | 20 | 3 | 8 | -4 | -4
Cc1nc2ccccc2n1Cc1ccc(Cl)cc1 | 9 | 21 | -12 | 33* | 4 | -18
O=C(COC(=O)COc1ccccc1)NC12CC3CC(CC(C3)C1)C2 | 0 | -8 | 7 | -7 | -3 | 8
CCC(=O)N1CCC1(C)C(=O)Nc1ccc2nc(C)ccc2c1 (centres undefined) | 0 | -18 | 13 | -12 | -1 | 9
COc1ccc(C(c2nnnn2-c2ccc3c(c2)OCCO3)N2CCN(C/C=C/c3ccccc3)CC2)cc1 (centres undefined) | 0 | 94* | -6 | 7 | -6 | -26

Source: PubChem BioAssay
